A selection: hits, their analogues and other compounds. The true share with any hit is near 3.7%.
VDR inhibitor: vitamin D3 receptor (human) inhibition; Potency, µM, for inactives: max response, negative = inhibition, usual class: inhibitors; P11473; VDR-SRC2-3 peptide fluorescence polarization, 2 h; 400,000 tested, 0.93% active; further: potency means the concentration at half of the fitted maximal effect; on the % scale 0 is the no-effect control and ±100 the full control effect
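Measured by FP: displacement of SRC2-3 coactivator peptide from VDR by library compounds, following a two-hour ambient incubation.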
WRN helicase inh: blocks human WRN helicase. Q14191. WRN helicase unwinding, fluorescent forked duplex, kinetic. Potency, µM (highest dose often 114 µM), inactives show at the top dose activity change, negative = inhibition, usual class: inhibitors. 360,000 tested, 0.46% active; further: potency means the concentration at half of the fitted maximal effect; on the % scale 0 is the no-effect control and ±100 the full control effect; nearly all actives have a fitted effect of over 55% in size
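Enzyme (20 nM final) and test compound sit together 15 min at room temperature before substrate addition. Substrate is a single-forked duplex oligonucleotide (100 nM) labelled with fluorophore and quencher, with 2 mM ATP; helicase unwinding raises red fluorescence, read kinetically.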
PLK1 PBD block: inhibitors of human PLK1 polo-box domain binding; Plk1 PBD binding of FITC phosphopeptide, fluorescence polarization; Potency, µM, for the others: max response, negative = inhibition, most hits filed as inhibitors; 360,000 tested, 2.8% active; further: potency means the concentration at half of the fitted maximal effect; series mostly up to about 57 µM; on the % scale 0 is the no-effect control and ±100 the full control effect; nearly all actives have a fitted effect of over 65% in size
FEN1 inh: human FEN1 inhibition; P39748; Recombinant FEN1 flap cleavage, fluorescence, 15 min; Potency, µM (highest dose often 114 µM), inactives show at the highest dose activity change, negative = inhibition, actives largely listed as inhibitors; 390,000 tested, 0.35% active; AID 588795; further: potency means the concentration at half of the fitted maximal effect; on the % scale 0 is the no-effect control and ±100 the full control effect; nearly all actives have a fitted effect of over 65% in size
Target sequence (P39748 whole entry, looked up): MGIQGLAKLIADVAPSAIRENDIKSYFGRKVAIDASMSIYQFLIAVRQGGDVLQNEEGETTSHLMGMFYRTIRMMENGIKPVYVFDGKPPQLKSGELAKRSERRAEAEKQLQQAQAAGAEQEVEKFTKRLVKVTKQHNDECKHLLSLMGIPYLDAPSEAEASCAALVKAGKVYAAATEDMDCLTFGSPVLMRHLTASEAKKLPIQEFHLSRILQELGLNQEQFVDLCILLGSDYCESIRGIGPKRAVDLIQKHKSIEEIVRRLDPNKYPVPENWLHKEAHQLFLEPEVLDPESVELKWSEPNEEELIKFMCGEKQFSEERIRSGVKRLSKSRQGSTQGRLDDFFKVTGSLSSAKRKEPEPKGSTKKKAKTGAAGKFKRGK
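Compounds are tested as a concentration series against 10 nM FEN1; after a 15 min room-temperature preincubation, 50 nM substrate starts cleavage, with plate reads at 0 and 15 min. Normalized responses are fitted by a Hill equation.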
PI5P4Ka inh: PI5P4K alpha (human) kinase inhibition; PI5P4Kalpha enzyme, ADP-Glo luminescence, 60 min; active compounds read low; 330,000 tested, 1.2% active; max response, %; active means max response of -50% or lower; inconclusive means between -30% and -50%; inactive means -30% or higher; further: value at the top dose of about 77 µM; on the % scale 0 is the no-effect control and ±100 the full control effect
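ADP-Glo luminescence end-point after a 60 min room-temperature kinase reaction. PI5P4Kalpha and substrate in HEPES pH 7.4 buffer with EGTA, 0.1% CHAPS and 5% DMSO; ATP at 5 microM final.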
TCR act: activators of T cell receptors | primary human leukocytes, anti-CD3, IL-2 HTRF, 48 h | Potency, µM (titrated, usually from 9.22 µM), for the others: top-dose activation of IL-2 secretion, actives largely listed as activators | 330,000 tested, under 10 active; further: % of control where 0% means no effect
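Compounds are tested in HTS on primary human leukocytes co-incubated with a-CD3 beads for 48 hr. IL-2 output is measured by time-resolved FRET.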
An asterisk follows results filed as active; ? = inconclusive; / = not tested or not shown; ! = a repeat was not active; [ ] = another dose, or the depositor's remark. Unless noted, the call rests on the fitted dose curve; in most records, active means well fitted curve in the direction sought with a large enough effect; inconclusive means small, poorly fitted or top-dose-only effect, or another doubt; inactive means no such curve, though single readings can be large; an effect the other way counts as inactive or inconclusive.

SMILES	VDR inhibitor	WRN helicase inh	PLK1 PBD block	FEN1 inh	PI5P4Ka inh	TCR act
CC1=C(C(=O)OC2CCCC2)C(c2ccccc2C(F)(F)F)CC(=O)N1 (centres undefined)	-12%	/	/	13%	/	/
CC(=O)C1=C(O)C(=O)N(c2ccccn2)C1c1ccccc1[N+](=O)[O-] (centres undefined)	?	71µM*	3.4µM*	3%	?	-4%
O=C(NCCc1nc2ccccc2n1CCCOc1ccc2ccccc2c1)C1CCCCC1	-17%	/	/	-20%	/	/
CCC(=O)Nc1ccc(N2CCOCC2)c(S(=O)(=O)Nc2ccc(Cl)cc2)c1	?	7%	7.5µM*	-4%	?	-2%
CC(=O)OCCNc1cc(Sc2nc3ccccc3[nH]2)c2nonc2c1[N+](=O)[O-]	14µM*	?	2.7µM*	?	3	-2%[46.1 µM]
CCCOc1ccccc1C(=O)N1CCCCC1CCN1CCCCC1 (centres undefined)	1%	/	/	21%	/	/
CC(=O)N1CCOc2ccc(S(=O)(=O)Nc3ccc(C)cn3)cc21	-18%	12%	-18%	18%	-1	-2%
Cc1ccc(NC(=O)CN2C(=O)COc3ccc(S(=O)(=O)N4CCCCCC4)cc32)cc1Cl	0%	/	/	42%	/	/
COc1ccc(OC)c(C2c3c(-c4ccc(Br)cc4)n[nH]c3C(=O)N2c2ccc(Cl)cc2)c1 (centres undefined)	-11%	/	/	-16%	/	/
Cc1ccc(S(=O)(=O)Nc2nc3c(s2)C(=O)CC(C)(C)C3)cc1	9%	-4%	-15%	-1%	7	-14%
O=C(O)c1ccccc1C(=O)Nc1ccccc1	17%	1%	0%	-7%	/	-8%
CCc1cc(C(=O)N2CCc3c([nH]c4ccccc34)C2c2ccc(OC)cc2F)no1 (centres undefined)	-16%	-1%[57.1 µM]	24µM*	-18%	-9	-3%
CN1C(=O)c2oc3ccccc3c(=O)c2C1c1ccncc1 (centres undefined)	79µM*	-23%	27µM*	0%	0	3%
CSCc1c(C(=O)OCC(=O)c2ccc[nH]2)oc2ccccc12	8%	-8%[11.6 µM]	-9%	-1%	-76*	-5%
COc1cc(C(c2sc3nc(C)nn3c2O)N2CCC3(CC2)OCCO3)cc(OC)c1OC (centres undefined)	-26%	-10%	3µM*	8%	-50*	1%
O=C(NCCCc1nc2ccccc2n1CCCOc1ccccc1)C1CCCCC1	-22%	/	/	-1%	/	/
Cc1ccc(C(c2c(C)[nH][nH]c2=O)c2c(C)[nH][nH]c2=O)cc1	?	-15%	27µM*	-7%	13	0%
CCCCN1C(=O)/C(=C(/C#N)C(=O)N2CCCC2)c2ccccc21	45µM*	5%	-18%	-18%	-3	-2%
CCCn1c(=O)c2ccccc2n2c(SCC(=O)NCc3cccs3)nnc12	-26%	-6%	27µM*	-12%	-8	0%
Fc1cccc(NC(=S)NNc2ccccc2)c1	40µM*	8%	?	-15%	0	4%
COc1cc(SSc2cc(OC)cc([N+](=O)[O-])c2N)c(N)c([N+](=O)[O-])c1	7.9µM*	1%	0.67µM*	?	-93*	2%
C[C@@H]1CCCCO[C@@H](CN(C)C(=O)Nc2ccccc2)[C@@H](C)CN([C@H](C)CO)C(=O)c2cc(N(C)C)ccc2O1	/	-4%	-19%	/	4	/
O=C(CSc1ccccc1Cl)c1ccco1	?	-34%	21µM*	-1%	4	-46%
CN(C)c1ccc(/C=C/c2ccnc3c(O)ccc(O)c23)cc1	/	/	/	15%	/	/
CCOC(=O)c1ccc(S(=O)(=O)N2CCN(c3nc(-c4cccs4)nc4ccccc34)CC2)cc1	-6%	/	/	-7%	/	/
SMILES	VDR inhibitor	WRN helicase inh	PLK1 PBD block	FEN1 inh	PI5P4Ka inh	TCR act
COc1ccc(CNc2nc(-c3ccc(N(C)C)cc3)nc3ccccc23)c(OC)c1	35µM*	/	/	/	/	/
CCOc1ccc(-n2cc(-c3ccccc3)c3c(N4CCN(c5ccccc5OC)CC4)ncnc32)cc1	15%	/	/	-2%	/	/
Cc1cccc(C)c1OCCn1c(CCNC(=O)C2CCCCC2)nc2ccccc21	11%	/	/	4%	/	/
CCOc1cc(C#N)c(NC(=O)c2cccc(S(=O)(=O)N3CCOCC3)c2)cc1OCC	-7%	/	/	-2%	/	/
CCOC(=O)Cc1csc(NS(=O)(=O)c2ccc(F)cc2)n1	-17%	5%	21µM*	-8%	-27	-5%
CC(=O)n1cc(Nc2ccc([N+](=O)[O-])cc2)c2ccccc21	-4%	-1%	-14%	14%	1	14%
CC(C(=O)Nc1ccc(O)cc1)c1cccc(C(=O)c2ccccc2)c1 (centres undefined)	-15%	-1%[57.1 µM]	12µM*	-6%	-23	2%
CN(C)C(=S)N=c1ssc(=S)n1Cc1ccccc1	40µM*	-21%	?	-17%	3	1%
COc1cc(/C=C2\C(=N)N3N=CSC3=NC2=O)ccc1OS(=O)(=O)c1ccccc1	79µM*	-11%	?	9%	?	-9%
Cc1cc(C(=O)N2CCCC(N3CCN(c4ccc(F)cc4)CC3)C2)c(C)o1 (centres undefined)	?	10%	27µM*	-8%	-12	-2%
CC1CCCN(C(=S)SCC(=O)O)C1 (centres undefined)	-12%	-2%	-1%	2%	2	0%[46.1 µM]
CCOC(=O)Nc1cccnc1Sc1ccc(Cl)cc1	-3%	12%	-26%	7%	3	0%
OCc1cnc(SCc2cccc(F)c2)n1Cc1ccc(F)cc1	2%	/	/	13%	/	/
CCCC[C@H](NC(C)=O)C(=O)N[C@@H](CCC(=O)O)C(=O)N[C@@H](Cc1cnc[nH]1)C(=O)N[C@H](Cc1ccccc1)C(=O)N[C@@H](CCCN=C(N)N)C(=O)N[C@H](Cc1c[nH]c2ccccc12)C(=O)NCC(N)=O	17%	/	/	/	/	/
CN(CCCN1c2ccccc2CCc2ccccc21)CC(=O)c1ccc(Cl)cc1	40µM*	/	/	/	/	/
COc1ccc(CCC(=O)O)cc1	/	/	/	-3%	/	/
Cc1ccc2nc(SCC(=O)N3CCN(C(=O)c4ccco4)CC3)[nH]c2c1	-4%	6%	-14%	-7%	-10	-5%[46.1 µM]
CC/C=C\C/C=C\C/C=C\CCCCCCCC(=O)O	22µM*!	18µM*	?	-17%	?	2%
CCS(=O)(=O)c1nc(S(=O)(=O)c2ccc(C)cc2)c(NCc2ccccc2Cl)s1	15%	/	/	-5%	/	/
COc1ccc(-n2cc(-c3ccc(Br)cc3)[nH]c2=S)cc1	-9%	2%	-5%	-3%	-8	-10%
CC(CC(=O)NCc1ccc(Cl)cc1)CC1=NS(=O)(=O)c2ccccc2N1 (centres undefined)	7%	/	/	0%	/	/
Cc1ccc(SSc2cc(C)ccc2N)c(N)c1	6.3µM*	-3%	0.34µM*	?	-81*	4%

Compound activity: PubChem, National Center for Advancing Translational Sciences (NCATS)
